Bioassay records deposited in PubChem BioAssay by The Scripps Research Institute Molecular Screening Center.
TR-FRET SRC-2 ct: flags TR-FRET format artefacts in PPARgamma SRC-2 recruitment agonist screen. TR-FRET artefact counter-screen; active compounds read high. TR-FRET ratio at 8 µM. hit rate 0.4% among 200,000
SRC3 TRFRET art: TR-FRET artefact, counter-screen to PPARgamma/SRC-3 agonist assay; hit rate 0.39% among 99,000; PPARgamma/SRC-3 format; active compounds read high; TR-FRET ratio at 8 µM
PPARg SRC3 recr: promotes SRC-3 coactivator recruitment by human PPARgamma; P37231; biochemical PPARgamma/SRC-3 coactivator recruitment assay; activation, % at 8 µM; hit rate 0.26% among 200,000; in the data active = activation above about 23%;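 note: 0% = DMSO and 100% = reference agonist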
SRC1 TRFRET art: counter-screen for PPARgamma SRC-1 recruitment agonists: TR-FRET artefact; hit rate 0.34% among 99,000; TR-FRET ratio at 8 µM; AID 1051; TR-FRET detection artefact counter-screen, emission ratio; active compounds read high; in the data active = TR-FRET ratio above about 2300
PPARg SRC-1 ag: promotes SRC-1 coactivator recruitment by human PPARgamma. PPARgamma-SRC-1 coactivator recruitment biochemical assay. AID 631. activation, % at 8 µM. hit rate 0.41% among 200,000. P37231; in the data active = activation above about 19%;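 note: 0% = DMSO and 100% = reference agonist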
PPARg SRC2 recr: promotes SRC-2 coactivator recruitment by human PPARgamma; P37231; hit rate 0.34% among 200,000; activation, % at 8 µM; PPARgamma LBD-SRC-2 recruitment, biochemical; in the data active = activation above about 22%;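 note: 0% = vehicle and 100% = reference agonist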
PPARg SRC2 conf: human PPARgamma SRC-2 recruitment agonism, confirmation; shares compounds with PPARg SRC3 recr; biochemical SRC-2 recruitment by PPARgamma; hit rate 52% among 790; activation, % at 8 µM; in the data active = activation above about 22%;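 note: 0% = vehicle alone and 100% = reference agonist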
PPARg SRC1 conf: confirmation of agonists of SRC-1 recruitment by human PPARgamma. shares compounds with PPARg SRC3 recr. AID 1300. hit rate 43% among 790. activation, % at 8 µM. PPARgamma–SRC-1 coactivator recruitment biochemical assay; in the data active = activation above about 20%;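 note: 0% = vehicle wells and 100% = reference agonist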
PPARg SRC3 ag: human PPARgamma SRC-3 recruitment agonism, confirmation. activation, % at 8 µM. biochemical PPARgamma-SRC-3 coactivator recruitment, agonist mode. hit rate 29% among 790. shares compounds with PPARg SRC3 recr; in the data active = activation above about 24%;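 note: 0% = vehicle wells and 100% = reference agonist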
An asterisk follows results filed as active. A selection: hits, their analogues and other compounds. The true share with any hit is near 0.84%. Cut-off read from the data, not from the text of the source, unless noted: active = TR-FRET ratio above about 2000; inactive = the rest.

Screening CCOC(=O)C1C2C=CC3(CN(c4ccccc4CC)C(=O)C13)O2 (stereo not drawn) returned TR-FRET SRC-2 ct 1572, PPARg SRC3 recr 9.3, PPARg SRC-1 ag 1.5 and PPARg SRC2 recr 8.4.
Screening CC(=O)N(NC(=O)c1ccccc1Cl)C1CC(=O)N(c2ccc(C)cc2)C1=O (stereo not drawn) returned TR-FRET SRC-2 ct 1461, PPARg SRC3 recr 8.7, PPARg SRC-1 ag -3.0 and PPARg SRC2 recr 14.3.
`CCOC(=O)c1sc(-c2ccc(Br)cc2)cc1N` gave TR-FRET SRC-2 ct 1901, PPARg SRC3 recr 6.1, PPARg SRC-1 ag 4.7 and PPARg SRC2 recr 15.1.
For N#Cc1c(SCC(=O)O)nc(-c2ccccc2)c2c1CCCC2 the results were TR-FRET SRC-2 ct 1727, PPARg SRC3 recr 30.2*, PPARg SRC-1 ag 17.4, PPARg SRC2 recr 10.9, PPARg SRC2 conf 13.6, PPARg SRC1 conf 11.3 and PPARg SRC3 ag 9.1.
`Cc1ccc(NC(=O)C2CCN(S(=O)(=O)c3cnc[nH]3)CC2)nc1` gave TR-FRET SRC-2 ct 1566, SRC3 TRFRET art 1879, PPARg SRC3 recr 2.0, SRC1 TRFRET art 1718, PPARg SRC-1 ag 3.7 and PPARg SRC2 recr 4.1.
`COc1cc(C2C(C(C)=O)=C(O)C(=O)N2CCN(C)C)ccc1O` (stereo not drawn) gave TR-FRET SRC-2 ct 1429, PPARg SRC3 recr -1.4, PPARg SRC-1 ag 6.3 and PPARg SRC2 recr 1.9.
For CCOCCCN1C(=O)CN(C2CCC(C)CC2)C(=O)C1c1ccc(C)cc1 (stereo not drawn) the results were TR-FRET SRC-2 ct 1600, SRC3 TRFRET art 1908, PPARg SRC3 recr -1.4, SRC1 TRFRET art 1838, PPARg SRC-1 ag -0.1 and PPARg SRC2 recr 5.1.
Screening COCCn1c(=NC(=O)c2cc(Cl)sc2Cl)sc2cc(S(N)(=O)=O)ccc21 returned TR-FRET SRC-2 ct 1630, SRC3 TRFRET art 1622, PPARg SRC3 recr 0.4, SRC1 TRFRET art 1897, PPARg SRC-1 ag 4.6 and PPARg SRC2 recr 3.1.
Cc1cc2cc(CNS(=O)(=O)c3ccc4ccccc4c3)ccc2n1C was read as TR-FRET SRC-2 ct 3303*, PPARg SRC3 recr 37.8*, PPARg SRC-1 ag 17.8, PPARg SRC2 recr 21.0, PPARg SRC2 conf 104.2*, PPARg SRC1 conf 78.6* and PPARg SRC3 ag 65.4*.
`Nn1cc(-c2ccccc2)nc1SCC(=O)N1CCN(S(=O)(=O)c2ccc3ccccc3c2)CC1` gave TR-FRET SRC-2 ct 1528, PPARg SRC3 recr -1.1, PPARg SRC-1 ag 0.0 and PPARg SRC2 recr 3.9.
Screening CCn1c(SCC(=O)Nc2cc3oc4ccccc4c3cc2OC)nnc1-c1cccs1 returned TR-FRET SRC-2 ct 1548, PPARg SRC3 recr 11.6, PPARg SRC-1 ag 5.4, PPARg SRC2 recr 25.9*, PPARg SRC2 conf 4.8, PPARg SRC1 conf 0.0 and PPARg SRC3 ag 2.2.
For CCCCn1c(SCC(=O)Nc2cc(C)on2)nc2ccccc2c1=O the results were TR-FRET SRC-2 ct 1385, PPARg SRC3 recr 12.8, PPARg SRC-1 ag 22.3*, PPARg SRC2 recr -5.9, PPARg SRC2 conf 6.0, PPARg SRC1 conf 4.9 and PPARg SRC3 ag 3.8.
Screening CCOC(=O)c1sc(=S)n(-c2ccccc2)c1SC returned TR-FRET SRC-2 ct 1626, PPARg SRC3 recr 3.3, PPARg SRC-1 ag -2.8 and PPARg SRC2 recr -1.1.
For Cc1cc(C(=O)OCC(=O)c2ccc(Br)s2)no1 the results were TR-FRET SRC-2 ct 2269*, PPARg SRC3 recr 123.1*, PPARg SRC-1 ag 65.0*, PPARg SRC2 recr 89.7*, PPARg SRC2 conf 54.0*, PPARg SRC1 conf 34.2* and PPARg SRC3 ag 39.3*.
For Nc1ccc(-c2nc3ccc(N)cc3[nH]2)cc1 the results were TR-FRET SRC-2 ct 1836, SRC3 TRFRET art 2018, PPARg SRC3 recr 7.8, SRC1 TRFRET art 2123, PPARg SRC-1 ag 31.1*, PPARg SRC2 recr 17.9, PPARg SRC2 conf 2.7, PPARg SRC1 conf 12.2 and PPARg SRC3 ag 3.3.
Screening CC(C)Sc1oc(-c2ccco2)nc1S(=O)(=O)c1ccccc1 returned TR-FRET SRC-2 ct 2119*, PPARg SRC3 recr 27.7*, PPARg SRC-1 ag 18.7*, PPARg SRC2 recr 46.2*, PPARg SRC2 conf 55.0*, PPARg SRC1 conf 46.1* and PPARg SRC3 ag 34.8*.
